Hits are enriched below; roughly 4.5% of the tested compounds scored in any of these assays.
697 NFkB inh: inhibitors of the PMA/ionomycin-induced NF-kB reporter in 697 B cells; 697 B-cell NF-kB luciferase reporter, 16 h; inhibition, % at 4 µM; 330,000 tested, 0.33% active; in the data active = inhibition above about 35%
Mdm2 MdmX PPI: inhibitors of human Mdm2/MdmX interaction. 330,000 tested, 3% active. SaOS-2 split-luciferase Mdm2/MdmX complementation, luminescence. O15151+Q00987. inhibition, % at 8 µM. AID 485346;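 active = inhibition of at least 50% at 8 µM in the primary screen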
Target sequence (O15151 whole entry, looked up): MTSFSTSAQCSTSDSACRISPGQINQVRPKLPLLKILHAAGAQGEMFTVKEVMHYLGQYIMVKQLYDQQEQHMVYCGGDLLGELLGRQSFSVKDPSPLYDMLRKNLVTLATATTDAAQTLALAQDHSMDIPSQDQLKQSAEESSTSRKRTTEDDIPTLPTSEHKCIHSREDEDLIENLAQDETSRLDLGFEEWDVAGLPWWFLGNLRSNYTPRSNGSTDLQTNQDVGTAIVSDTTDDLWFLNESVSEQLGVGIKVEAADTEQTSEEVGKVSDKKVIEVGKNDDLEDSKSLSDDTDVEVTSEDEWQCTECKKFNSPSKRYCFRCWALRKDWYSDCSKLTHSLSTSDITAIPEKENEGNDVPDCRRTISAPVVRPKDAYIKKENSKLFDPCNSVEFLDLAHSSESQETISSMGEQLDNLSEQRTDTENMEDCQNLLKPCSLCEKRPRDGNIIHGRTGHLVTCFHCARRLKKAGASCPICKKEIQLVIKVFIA
Target sequence (Q00987 whole entry, looked up): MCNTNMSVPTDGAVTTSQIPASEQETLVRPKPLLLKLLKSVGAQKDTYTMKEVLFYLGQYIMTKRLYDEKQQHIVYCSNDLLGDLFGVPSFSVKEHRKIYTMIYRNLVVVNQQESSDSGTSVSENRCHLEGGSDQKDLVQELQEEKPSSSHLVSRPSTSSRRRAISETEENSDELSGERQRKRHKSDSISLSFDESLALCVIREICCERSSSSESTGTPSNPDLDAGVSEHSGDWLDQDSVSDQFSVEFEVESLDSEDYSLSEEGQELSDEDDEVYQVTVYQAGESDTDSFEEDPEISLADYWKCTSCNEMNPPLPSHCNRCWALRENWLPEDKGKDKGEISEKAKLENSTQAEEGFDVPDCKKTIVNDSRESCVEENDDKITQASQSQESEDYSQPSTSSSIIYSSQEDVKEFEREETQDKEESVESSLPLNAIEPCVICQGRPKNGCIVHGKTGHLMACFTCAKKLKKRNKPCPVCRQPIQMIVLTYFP
CSC inhib: blocks cancer stem cells; cancer stem cell-like cells viability, luminescence; inhibition, % at 7.5 µM; 300,000 tested, 1.1% active; in the data active = inhibition above about 75%; tested in HMLE shEcad cells
Jurkat NFkB inh: inhibitors of the PMA/ionomycin-induced NF-kB reporter in Jurkat cells. PMA/ionomycin-induced NF-kB luciferase reporter, luminescence. inhibition, % at 4 µM. 330,000 tested, 0.53% active; in the data active = inhibition above about 50%
Gli-Sufu antag: Gli-Sufu pathway antagonism | Sufu-KO-LIGHT fibroblasts, Gli luciferase reporter luminescence | inhibition, % at 5 µM | 340,000 tested, 0.74% active | AID 588413;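 active = inhibition above about 55%, limit read from the data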;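 also: 0% = DMSO-treated cells and 100% = wells with medium but no cells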
Beta cell apopt: beta cell apoptosis inhibition | AID 435005 | INS-1E cytokine-induced death, ATP luminescence, 48 h; percent of positive-control rescue, neutral wells zero | protection from apoptosis, % (test concentration not listed) | 300,000 tested, 0.8% active;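 active = Every replicate reaches about 75%, or at least half do and their mean reaches it too, limit read from the data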;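 also: 0% = cytokine-treated negative control wells and 100% = positive control rescue; higher means more ATP so stronger rescue from cytokine killing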
Mdm2 MdmX conf: confirmation of human Mdm2/MdmX interaction inhibitors; inhibition, % at 8 µM; shares compounds with Mdm2 MdmX PPI; Mdm2-MdmX binding, luminescent assay; 10,000 tested, 55% active; in the data active = inhibition above about 40%
FLuc counter: inhibits full-length luciferase, flagging false Mdm2/MdmX hits | shares compounds with Mdm2 MdmX PPI | SaOS-2 full-length luciferase counterscreen, luminescence | inhibition, % at 8 µM | 6,200 tested, 77% active | AID 504607;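 active = mean inhibition at 8 µM reaching about 37%, which flags the compound as non-specific, limit read from the data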;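 also: p53-null SaOS-2 cells with luciferase driven by a doxycycline-inducible promoter; compound on cells about two nights before reading with doxycycline added after day one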
Starred values were filed as active, the others as inactive.

How did Cc1cc(C(=O)CCl)c(C)n1CCc1ccc(F)cc1 do in these assays?
697 NFkB inh: 22; Mdm2 MdmX PPI: 92*; CSC inhib: 56; Jurkat NFkB inh: 25; Gli-Sufu antag: -3; Beta cell apopt: 34; Mdm2 MdmX conf: 62*; FLuc counter: 34

How did COc1cc(/C=C2\SC(=Nc3ccccc3)N(CCc3c[nH]c4ccccc34)C2=O)ccc1OC(C)C(=O)O (stereo not drawn) do in these assays?
697 NFkB inh: -8; Mdm2 MdmX PPI: 21; CSC inhib: 41; Jurkat NFkB inh: -9; Gli-Sufu antag: 6; Beta cell apopt: -16

What do the screens show for `O=C(Nc1cccc2c1CCCC2)c1cc([N+](=O)[O-])ccc1Cl`?
697 NFkB inh: -9; Mdm2 MdmX PPI: 62*; CSC inhib: -10; Jurkat NFkB inh: 49; Gli-Sufu antag: 1; Beta cell apopt: 7; Mdm2 MdmX conf: 21

How did COc1ccc(CC(=O)Nc2ccc(-c3noc(-c4cc(OC)c(OC)c(OC)c4)n3)cc2)cc1 do in these assays?
697 NFkB inh: 1; Mdm2 MdmX PPI: 50*; CSC inhib: -1; Jurkat NFkB inh: 4; Gli-Sufu antag: 5; Mdm2 MdmX conf: 52*; FLuc counter: 79*

Results for OCC1CCCCN1CCNCc1cn[nH]c1-c1cccc2ccccc12 (stereo not drawn) ?
697 NFkB inh: 9; Mdm2 MdmX PPI: 19; CSC inhib: -7; Jurkat NFkB inh: 6; Gli-Sufu antag: 4; Beta cell apopt: 2

Results for COc1ccc(CCNC(=O)/C(C#N)=C2\N=C(NC(=O)c3ccco3)c3ccccc32)cc1 ?
697 NFkB inh: -10; Mdm2 MdmX PPI: 52*; CSC inhib: 8; Jurkat NFkB inh: 7; Gli-Sufu antag: 1; Beta cell apopt: -6; Mdm2 MdmX conf: -13

Results for Cc1cc(NC(=O)c2sccc2C)n(-c2nc3ccccc3[nH]2)n1 ?
697 NFkB inh: -13; Mdm2 MdmX PPI: 59*; CSC inhib: -1; Jurkat NFkB inh: -5; Gli-Sufu antag: 2; Mdm2 MdmX conf: 26

What do the screens show for `CC1CCN(C(=O)C2CCN(C(=O)c3cc4sccc4n3Cc3ccc(F)cc3)CC2)CC1`?
697 NFkB inh: -33; Mdm2 MdmX PPI: 19; CSC inhib: -11; Jurkat NFkB inh: 8; Gli-Sufu antag: -1; Beta cell apopt: -4

What do the screens show for `CN(C)CC/C=C1\c2ccccc2Sc2cc(F)c(Cl)cc21`?
697 NFkB inh: 12; Mdm2 MdmX PPI: 66*; CSC inhib: 27; Jurkat NFkB inh: 12; Gli-Sufu antag: 14; Beta cell apopt: 25; Mdm2 MdmX conf: 28; FLuc counter: 78*

How did COC(=O)c1ccsc1NC(=O)c1ccccc1 do in these assays?
697 NFkB inh: 12; Mdm2 MdmX PPI: 21; CSC inhib: -8; Jurkat NFkB inh: -2; Gli-Sufu antag: 3

How did C[C@H](CO)N1C[C@H](C)[C@@H](CN(C)Cc2ccc(Cl)c(Cl)c2)Oc2c(NS(=O)(=O)c3cccs3)cccc2C1=O do in these assays?
697 NFkB inh: 12; Mdm2 MdmX PPI: 25; CSC inhib: -16; Jurkat NFkB inh: 0; Gli-Sufu antag: -26; Beta cell apopt: -3

How did Cc1ccc2c(c1)C(=O)C(=O)N2CCOc1ccccc1 do in these assays?
697 NFkB inh: -27; Mdm2 MdmX PPI: 65*; CSC inhib: 53; Jurkat NFkB inh: 0; Gli-Sufu antag: 45; Beta cell apopt: -2; Mdm2 MdmX conf: 46*; FLuc counter: 95*

How did CC(C)c1cc2c(c(O)c1O)[C@@]13CCCC(C)(C)C1CC2OC3=O (stereo partly drawn) do in these assays?
697 NFkB inh: 17; Mdm2 MdmX PPI: 31; CSC inhib: 60; Jurkat NFkB inh: 0; Gli-Sufu antag: 5; Beta cell apopt: -7

Results for O=C(CC1CS(=O)(=O)CC1CC(=O)Nc1ccc2c(c1)OCCO2)Nc1ccc2c(c1)OCCO2 (stereo not drawn) ?
697 NFkB inh: -85; Mdm2 MdmX PPI: 63*; CSC inhib: 0; Jurkat NFkB inh: -51; Gli-Sufu antag: 42; Beta cell apopt: -4; Mdm2 MdmX conf: 77*; FLuc counter: 90*

Results for COc1cccc2[nH]c3c(N4CCN(Cc5ccc6c(c5)OCO6)CC4)ncnc3c12 ?
697 NFkB inh: 8; Mdm2 MdmX PPI: 35; CSC inhib: -2; Jurkat NFkB inh: -6; Beta cell apopt: 41

How did Cc1ccc(NC(=O)Nc2nnc(Cc3ccc([N+](=O)[O-])cc3)s2)cc1C do in these assays?
697 NFkB inh: 17; Mdm2 MdmX PPI: 57*; Jurkat NFkB inh: 2; Gli-Sufu antag: -26; Mdm2 MdmX conf: 36; FLuc counter: 39*

Results for Cc1ccc(C)c(C2NC(=O)c3ccccc3N2)c1 (stereo not drawn) ?
697 NFkB inh: -29; Mdm2 MdmX PPI: 50*; CSC inhib: 33; Jurkat NFkB inh: 47; Gli-Sufu antag: 27; Beta cell apopt: 13; Mdm2 MdmX conf: 53*; FLuc counter: 55*

How did Cc1ccc(N=Nc2ccc(O)c3ncccc23)cc1C do in these assays?
697 NFkB inh: -93; Mdm2 MdmX PPI: 78*; CSC inhib: 1; Jurkat NFkB inh: 25; Gli-Sufu antag: -50; Beta cell apopt: -6; Mdm2 MdmX conf: 88*; FLuc counter: 26

Results for CCCCC1CCC(C(=O)N(CCCC)c2c(N)n(CCCC)c(=O)[nH]c2=O)CC1 (stereo not drawn) ?
697 NFkB inh: -15; Mdm2 MdmX PPI: 99*; CSC inhib: 54; Jurkat NFkB inh: 12; Gli-Sufu antag: 0; Beta cell apopt: 49; Mdm2 MdmX conf: 28

How did Cc1ccc(-c2nnc(N3CCN(C(=O)c4cccs4)CC3)c3ccccc23)cc1 do in these assays?
697 NFkB inh: 0; Mdm2 MdmX PPI: 55*; CSC inhib: 1; Jurkat NFkB inh: 11; Gli-Sufu antag: 6; Beta cell apopt: 9; Mdm2 MdmX conf: 13

What do the screens show for `N=c1c(C(=O)NC2CCCC2)cc2c(=O)n3ccccc3nc2n1CCCN1CCOCC1`?
697 NFkB inh: -6; Mdm2 MdmX PPI: 16; Jurkat NFkB inh: 8; Gli-Sufu antag: 24; Beta cell apopt: 5

How did Cc1ccnc(NC(=O)c2cc3c(=O)oc4ccc(C)cc4c3s2)c1 do in these assays?
697 NFkB inh: 31; Mdm2 MdmX PPI: 70*; CSC inhib: -2; Jurkat NFkB inh: 5; Gli-Sufu antag: 6; Beta cell apopt: 32; Mdm2 MdmX conf: 38; FLuc counter: 74*

What do the screens show for `Brc1ccc2ncnc(Nc3cccc4ccccc34)c2c1`?
697 NFkB inh: -5; Mdm2 MdmX PPI: 61*; CSC inhib: 40; Jurkat NFkB inh: 9; Gli-Sufu antag: 14; Beta cell apopt: -8; Mdm2 MdmX conf: 41*; FLuc counter: 53*

From PubChem
